Screening results as filed in PubChem.
A selection: hits, their analogues and other compounds. The true share with any hit is near 2.4%.
Pol eta inh: blocks human DNA polymerase eta activity; Potency, µM (doses to about 114 µM), for inactives: at the top dose activity change, negative = inhibition, usual class: inhibitors; Q9Y253; 390,000 tested, 1.2% active; AID 588591; recombinant Pol eta, fluorescent DNA replication assay; also: % is scaled to controls: 0 for no effect and ±100 for the full control effect
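Pol eta (10 nM) was preincubated with compounds for 15 min at room temperature, after which fluorescent replication substrate (50 nM final) was added to start the reaction. Fluorescence was read kinetically at 0 and 10 min.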
WRN helicase inh: WRN helicase (human) inhibition; AID 651768; Q14191; Potency, µM (titrated, usually from 114 µM), for inactives: top-dose activity change, negative = inhibition, hits mostly inhibitors; 360,000 tested, 0.46% active; WRN helicase unwinding, fluorescent forked duplex, kinetic; also: % is scaled to controls: 0 for no effect and ±100 for the full control effect; nearly all actives have a fitted effect of over 55% in size
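Screening of the MLSMR collection measured strand separation of a quenched forked DNA duplex (100 nM) by 20 nM WRN with 2 mM ATP, all final. Compounds were preincubated with enzyme 15 min at room temperature.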
POLI inh: blocks human DNA polymerase iota activity; Pol iota fluorescent replication assay, 10 min; Potency, µM (titrated, usually from 115 µM), for inactives: top-dose activity, negative = inhibition, actives largely listed as inhibitors; 390,000 tested, 1% active; AID 588590
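Pol iota at 10 nM preincubated 15 min with compounds at room temperature; reaction started with fluorescent substrate, 50 nM final. Fluorescence read kinetically at 0 and 10 min; buffer-only wells as negative control.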
Pol beta inh: inhibitors of human DNA polymerase beta | Potency, µM (titrated, usually from 114 µM), for the others: at the top dose activity change, negative = inhibition, most hits filed as inhibitors | Pol beta primer extension/strand displacement, fluorescence kinetic | AID 485314 | P06746 | 340,000 tested, 1.3% active; also: % is scaled to controls: 0 for no effect and ±100 for the full control effect
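Values derive from four-parameter Hill fits of normalized kinetic data: reads at 0 and 10 min following addition of 50 nM substrate to 10 nM Pol beta preincubated 15 min with compound.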
Pol kappa inh: DNA polymerase kappa (human) inhibition; Q9UBT6; purified Pol kappa, fluorescent DNA synthesis assay, 10 min; Potency, µM (titrated, usually from 107 µM), for the others: at the top dose activity, negative = inhibition, most hits filed as inhibitors; 400,000 tested, 0.53% active; AID 588579; also: % is scaled to controls: 0 for no effect and ±100 for the full control effect
Target sequence (Q9UBT6 whole entry, looked up): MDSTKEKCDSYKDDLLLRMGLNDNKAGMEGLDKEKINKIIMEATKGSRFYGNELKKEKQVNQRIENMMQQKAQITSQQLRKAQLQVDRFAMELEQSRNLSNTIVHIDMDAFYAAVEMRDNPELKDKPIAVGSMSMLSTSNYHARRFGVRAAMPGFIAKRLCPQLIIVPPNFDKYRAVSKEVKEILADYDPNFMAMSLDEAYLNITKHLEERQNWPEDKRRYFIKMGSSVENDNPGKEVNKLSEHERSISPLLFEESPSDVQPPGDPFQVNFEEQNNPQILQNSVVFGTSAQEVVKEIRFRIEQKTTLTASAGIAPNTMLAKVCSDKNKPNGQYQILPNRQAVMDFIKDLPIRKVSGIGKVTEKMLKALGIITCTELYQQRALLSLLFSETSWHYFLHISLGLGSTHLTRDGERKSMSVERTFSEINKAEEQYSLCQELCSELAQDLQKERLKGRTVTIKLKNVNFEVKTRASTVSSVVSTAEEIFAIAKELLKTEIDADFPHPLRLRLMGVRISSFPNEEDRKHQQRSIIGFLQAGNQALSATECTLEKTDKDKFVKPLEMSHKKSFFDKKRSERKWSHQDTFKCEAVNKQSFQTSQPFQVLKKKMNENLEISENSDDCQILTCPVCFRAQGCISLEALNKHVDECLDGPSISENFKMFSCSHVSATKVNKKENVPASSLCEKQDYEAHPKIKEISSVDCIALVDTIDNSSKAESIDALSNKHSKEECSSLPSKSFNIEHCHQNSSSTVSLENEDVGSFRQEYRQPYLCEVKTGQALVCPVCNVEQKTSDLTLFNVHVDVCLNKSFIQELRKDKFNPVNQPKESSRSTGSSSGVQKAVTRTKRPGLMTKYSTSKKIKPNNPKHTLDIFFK
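50 nM final substrate added after 15 min RT preincubation of 10 nM Pol kappa with compound; fluorescence read at 0 and 10 min.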
FEN1 inhibitor: human FEN1 inhibition; P39748; Recombinant FEN1 flap cleavage, fluorescence, 15 min; Potency, µM (highest dose often 114 µM), for the others: at the top dose activity change, negative = inhibition, usual class: inhibitors; 390,000 tested, 0.35% active; AID 588795; also: % is scaled to controls: 0 for no effect and ±100 for the full control effect; nearly all actives have a fitted effect of over 65% in size
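Concentration–response screening of FEN1 (10 nM): 15 min compound preincubation at room temperature, reaction started with 50 nM substrate and read at 0 and 15 min. Corrected, normalized data were fitted by a four-parameter Hill equation.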
An asterisk follows results filed as active; ? = inconclusive; nt = not tested or not shown; [ ] = another dose, or the depositor's remark. Calls follow the shape of the dose curve; as a rule, active = well fitted curve in the direction sought with a large enough effect; inconclusive = small, poorly fitted or top-dose-only effect, or another doubt; inactive = no such curve, though single readings can be large; an effect the other way counts as inactive or inconclusive. Potency is read from the fitted curve at half-maximal effect.

SMILES	Pol eta inh	WRN helicase inh	POLI inh	Pol beta inh	Pol kappa inh	FEN1 inhibitor
COC(=O)CSc1nc(N)c(C#N)c(-c2ccco2)c1C#N	?	-30%	8%	29%	-20%	7%
CCOc1ccc(N(CC)C(=O)Cn2cnc3sc(C)c(S(=O)(=O)N4CCN(c5ncccn5)CC4)c3c2=O)cc1	-10%	nt	22%	15%	-5%	-4%
O=C(COC(=O)CNC(=O)C1CCCCC1)NC1CC1	nt	nt	-2%	nt	1%	10%
CC(/C=N/NC(=O)c1cc(C(C)(C)C)[nH]n1)=C\c1ccccc1	-4%	-16%	17%	1%	4%	5%
O=C(/C=C/c1ccco1)Nc1cc(Cl)ccc1C(=O)O	10µM*	-36%	?	22µM*	?	-17%
Cc1ccc(CNc2nc3ccccc3n3c(C)nnc23)cc1	-2%	nt	-5%	-28%	-4%	0%
COc1cc(Cl)c(C)cc1NC(=O)c1cc2ccc3cccnc3c2[nH]1	?	nt	?	40µM*	-7%	-4%
C[Se]CC[C@H](N)C(=O)O	nt	nt	nt	nt	6%[19.4 µM]	nt
CC(C)OC(=O)c1cn(-c2ccccc2)nc1-c1ccco1	?	?	?	40µM*	?	-1%
COc1c(Cl)cc(C(=O)NN)cc1Cl	0%	-26%	55%	-1%	-6%	1%
COc1ccc(C2C=C3CN(C(=O)OC(C)(C)C)S(=O)(=O)C3CC2OC(=O)c2cccc(C)c2)cc1 (configuration not stated)	nt	nt	17%	nt	0%	4%
O=C(NC(=S)Nc1ccc(NC(=O)c2ccco2)cc1)c1ccccc1	0%	-11%[11.6 µM]	89µM*	45%	11%	-1%
CCCOc1ccc(-c2c(C(=O)N/N=C(\C)c3cccnc3)nnn2-c2nonc2N)cc1	4%	-1%	45µM*	1%	-31%	1%
CCCCCC(=O)Nc1cccc(C2=NOC3(C2)C[C@H](C(N)=O)N(C(=O)c2ccccc2C(=O)c2ccccc2)C3)c1 (some centres not stated)	-15%	-9%	4%	0%	-11%	-12%
Oc1cc(Nc2cccnc2)cc2cccnc12	-18%	nt	26%	nt	-11%	-24%
Nc1nc(SCC(=O)N2N=C3/C(=C/c4ccco4)CCCC3C2c2ccco2)n[nH]1 (configuration not stated)	?	-4%	45µM*	5%	-25%	-7%
COc1ccc(/C=N/NC(=O)C(O)(c2ccccc2)c2ccccc2)cc1OC	-23%	-17%	0%	14µM*	-13%	2%
COC/C=C/C1=CC2=CC(=O)C(C)(OC(=O)c3cnc4ccccc4n3)C(=O)C2=CN1Cc1ccccc1 (configuration not stated)	28µM*	-21%	?	10µM*	-38%	9%
CCS(=O)(=O)N1CC(=O)N(c2cc(Cl)ccc2C)C(C)(C(=O)NC2CCCCCC2)C1 (configuration not stated)	-9%	nt	13%	-23%	-11%	0%
CC(=O)c1ccc(NS(=O)(=O)c2cccc(S(=O)(=O)c3ccc(Cl)cc3)c2)cc1	-5%	nt	89µM*	5%	?	-15%
Cc1nc(NC(=O)C(Cl)Cl)sc1C(=O)N(C)C	10µM*	?	?	35µM*	-31%	-13%
Cc1nc(SCC(=O)NC(=O)NCc2ccco2)nc(C)c1C	-21%	-12%	?	18µM*	-14%	-7%
CN(C)CCCCCCNc1nccc(N2CCN(C)CC2)n1	nt	nt	89%	nt	-1%	-5%
N#C/C(=C\c1ccc(/C=C(/C#N)c2nn(CCO)c(N)c2C#N)cc1)c1nn(CCO)c(N)c1C#N	-9%	56µM*	-5%	2%	-12%	?
Cc1cccc(N2CCC(N3CCN(C4CCCCC4)C(CCO)C3)CC2)c1C (configuration not stated)	-2%	0%	49%	40µM*	-1%	13%
SMILES	Pol eta inh	WRN helicase inh	POLI inh	Pol beta inh	Pol kappa inh	FEN1 inhibitor
Cc1cccc(C(=O)Nc2nnc(S(=O)(=O)N(C)Cc3ccc(Cl)cc3)s2)c1	-11%	nt	89µM*	24%	-1%	-13%
CCOC(=O)c1ccc(CC(=O)c2oc3cc(O)ccc3c2C)o1	-5%	-16%[57.1 µM]	57%	3%	-19%	-13%
COc1ccc(-c2noc(-c3ccc(N4CCC(C)CC4)c([N+](=O)[O-])c3)n2)cc1OC	-6%	nt	-18%	79µM*	?	-12%
CCOC(=O)Cc1nnc(NC(=O)CSc2nnc3c4ccccc4n(C)c3n2)s1	-6%	?	5µM*	45µM*	?	?
COc1cc(/C=C2\C(=N)N3N=C(S(C)(=O)=O)SC3=NC2=O)cc(OC)c1OCCOc1cccc(C)c1	?	-33%	93%	?	-8%	-8%
COc1ccc([N+](=O)[O-])cc1NC(=S)NC(C)=O	-19%	3%	30%	8%	-3%	1%
Cc1cc(C)n(-c2nc(NC(C)C)nc(NC(C)(C)C)n2)n1	nt	nt	28%	nt	-4%	11%
CNCC(=O)c1c[nH]c2ccccc12	nt	nt	17%	nt	-2%	13%
CCCCCCCCCC[n+]1ccc(/C=C/c2c(C)[nH]c3ccccc23)cc1	nt	nt	-8%	nt	-23%	79µM*
O=C(c1ccc(OCc2cn3ccccc3n2)cc1)N1CCN(S(=O)(=O)c2ccccc2F)CC1	?	-12%	79µM*	nt	-13%	1%
Cc1nnc(SCC(=O)Nc2sccc2C#N)n1Cc1ccccc1	-63%	-26%	20µM*	35µM*	?	1%
O=C(O)c1cc(N=Nc2c(O)ccc3ccccc23)cc(C(=O)O)c1	18µM*	-29%[57.1 µM]	6%	-4%	20µM*	?
C#CCOCCOCCOCCNc1nc(N2CCOCC2)nc(N2CCN(C(=O)Cn3cc(CCCN=C(N)N)nn3)CC2)n1	1%	1%	-16%	-6%	2%	-1%
O=C(NCCCc1nc2ccccc2n1Cc1ccccc1F)c1ccco1	-8%	nt	10%	-5%	7%	-3%
O=C(c1cc(Br)ccc1O)N(Cc1ccco1)Cc1cccs1	nt	nt	-6%	nt	0%	?
O=C(NC1CCCC1)c1ccc2nc[nH]c2c1	-13%	6%	-7%	-1%	-4%	0%
COc1ccccc1/C=C/C=N/NC(=O)Cc1cccn1C	?	-5%[57.1 µM]	50µM*	-13%	-12%	-4%
Cc1nnc(N/N=C/c2c(Cl)cccc2Cl)n1N	-18%	-12%	11µM*	-10%	5%	12%
C=CCN1C=C2C(=O)C(C)(OC(=O)C3CCCC3)C(=O)C=C2C=C1c1ccsc1 (configuration not stated)	4%	-4%	?	0%	-22%	-2%
COc1ccc(CCC(C)N2CCC(Oc3ccc(C(=O)N4CCCC4)cc3)CC2)cc1 (configuration not stated)	-13%	2%[11.6 µM]	89µM*	-3%	-3%	30%
